High-throughput results (PubChem)
PKA-R2B activ: activators of human PKA-R2B complex. P22694+P31323. PKA-R2B holoenzyme dissociation, Cy5-IP20 fluorescence polarization; R2B truncated from residue 108, S112A mutant; 0% DMSO only, 100% 113 µM cGMP. activation, % at 11.4 µM. 340,000 compounds, 0.079% hits;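 active = activation above a cutoff set at the mean over all compounds plus 3 SD, cut at about 18% in these data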;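 also: higher means more holoenzyme dissociation and a rise in polarization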
Target sequence (P31323 whole entry, looked up, other chains not shown, the tested form may be a part): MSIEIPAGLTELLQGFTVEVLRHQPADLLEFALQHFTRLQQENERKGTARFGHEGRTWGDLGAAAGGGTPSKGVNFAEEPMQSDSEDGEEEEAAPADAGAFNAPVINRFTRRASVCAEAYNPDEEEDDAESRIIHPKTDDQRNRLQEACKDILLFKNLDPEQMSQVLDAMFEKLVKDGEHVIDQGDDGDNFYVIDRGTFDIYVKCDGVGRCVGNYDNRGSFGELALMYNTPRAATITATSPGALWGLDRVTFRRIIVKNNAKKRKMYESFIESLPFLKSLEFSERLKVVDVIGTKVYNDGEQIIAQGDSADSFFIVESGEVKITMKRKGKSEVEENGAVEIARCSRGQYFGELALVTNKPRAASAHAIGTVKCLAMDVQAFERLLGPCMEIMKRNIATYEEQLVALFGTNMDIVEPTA
CHT inh: human CHT choline transport inhibition | Q9GZV3 | 310,000 compounds, 0.86% hits | B-score at 10 µM | CHT-expressing cells, membrane potential dye, choline response; hits give low values;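 active = B-score over 3 SD under the library average, and starting fluorescence ratio not unusually high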;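 also: choline stimulus applied at its EC90 after an EC20 pre-addition; B-score computed on integrated fluorescence ratio after choline addition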
CHT allo act: allosteric activators of human choline transporter CHT; Q9GZV3; 310,000 compounds, 0.49% hits; B-score at 10 µM; CHT-expressing cells, membrane potential dye, choline EC20; hits give high values; LV-AA mutant CHT in HEK293 cells; AID 488977;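 active = initial fluorescence not abnormally high and integrated response B-score, plate-corrected, over 3 SD above library mean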
TMEM16A inh: mouse TMEM16A channel inhibition, primary screen | 310,000 compounds, 1.2% hits | normalized B-score (activity score, 25-100; higher = stronger inhibition) at 10 µM | HEK293 TMEM16A/YFP iodide influx fluorescence, ionomycin | Q8BHY3;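 active = ratio plate-corrected score three or more library SD toward inhibition, starting fluorescence score within five deviations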;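 also: score derived from kinetic fluorescence span divided by baseline fluorescence per well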
PKA-R1A act: PKA-R1A complex activation | PKA-R1A dissociation, Cy5-IP20 fluorescence polarization; scaled: DMSO 0%, 113 µM cGMP 100% | activation, % at 11.4 µM | P00514+P68181 | 340,000 compounds, 0.083% hits;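 active = percent activation above the mean of all tested compounds plus 3 SD, cut at about 19% in these data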;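 also: higher means more PKAc released from R1A so a rise in polarization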
ANO1 activ: activators or potentiators of mouse TMEM16A chloride channel | Q8BHY3 | HEK293 TMEM16A/YFP-H148Q/I152L, iodide quench fluorescence; hits give low values | B-score at 10 µM | 340,000 compounds, 0.3% hits | AID 623877;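 active = fluorescence-ratio B-score plate-corrected deviation score at least 3 library SD below zero, with starting fluorescence score within 5 deviations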;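 also: channel opened by trigger with iodide after compound preincubation; score built on the fluorescence ratio of max minus min over baseline; more negative score means more quench and so TMEM16A activation or potentiation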
CHT block conf: confirmation of human choline transporter CHT inhibitors. CHT activity remaining % of control (hits give low values), % at 10 µM. CHT-expressing cells, choline membrane potential dye; LV-to-AA substituted CHT, HEK293 cells. shares compounds with CHT inh. 2,400 compounds, 70% hits;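 active = choline transporter activity left, mean of duplicates at 10 µM, below buffer-only control mean minus 3 SD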;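 also: depolarization triggered by choline at its EC90 following an EC20 pre-addition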
HEK293 CHT ctr: activity in parental HEK293 cells lacking CHT; membrane potential ratio readout (active if shifted either direction beyond buffer ±3SD; no single direction) at 10 µM; shares compounds with CHT inh; membrane potential dye, choline response; active = decrease or increase beyond buffer ±3SD; 2,400 compounds, 4% hits;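 also: parental cells lack the transporter so any hit is non-specific; ratio is peak minus trough fluorescence over baseline after EC90 choline challenge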
Large screens that a line does not name were inactive (follow-up assays come after a bar, where shown). Rows were chosen to be rich in hits. Some 2.5% of all compounds tested hit in one or more screens of this group.

O=[N+]([O-])c1cccc(-c2c(-c3ccccc3)ncc3ccc(F)cc23)c1	none (no result: CHT inh, CHT allo act, TMEM16A inh)
COc1ccc(C)cc1Nc1n[n+](-c2ccccc2)c(-c2cc(OC)c(OC)cc2Br)s1	none
O=C(N/N=C/c1cccn1-c1ccc([N+](=O)[O-])cc1)c1cccnc1	none
Cc1ccc(C(=O)c2c3ccc([N+](=O)[O-])cc3[n+]([O-])n2CCC(N)=O)cc1	none
Cc1ccc(S(=O)(=O)N2[C@@H](c3ccc(C(C)(C)C)cc3)C(C(=O)O)=CC[C@H]2c2ccc(Cl)cc2)cc1	none (no result: CHT inh, CHT allo act, TMEM16A inh, ANO1 activ)
COc1ccc(Cl)cc1S(=O)(=O)N(C)CC(=O)NCc1ccc2c(c1)OCO2	none
COC(=O)CCCNC(=O)c1ccc(OC2CCN(CCc3ccccc3)CC2)cc1	none
CCCCCn1c(=O)c(F)cn(Cc2ccc(OC)c([N+](=O)[O-])c2)c1=O	CHT inh -7.56 | CHT block conf 53.6% | HEK293 CHT ctr inactive
Cc1ccc(Cl)cc1NC(=O)CN1CCOCC1	none
O=C(Cn1cnc2ccccc2c1=O)N1CCN(S(=O)(=O)c2ccc(F)cc2)CC1	none (no result: CHT inh, CHT allo act, TMEM16A inh)
CCc1nnc(NC(=O)c2nc(S(=O)(=O)Cc3ccc(C)cc3)ncc2Cl)s1	CHT inh -8.3 | CHT block conf 32% | HEK293 CHT ctr inactive
CN(C)CCN(Cc1ccccc1)c1ccnc(N(C)C)c1C#N	none
O=C(NCc1nc(-c2ccccc2)cs1)c1ccccc1	CHT inh -6.52 | CHT block conf 71.3% | HEK293 CHT ctr inactive
CCC(=O)Nc1c(C(=O)Nc2cccc(OC)c2)oc2ccccc12	none
CSc1ccccc1C(=O)OCC(=O)NC1CCCCCCC1	none (no result: CHT inh, CHT allo act, TMEM16A inh, ANO1 activ)
CCN(CC)S(=O)(=O)c1ccc(/C=C/C(=O)NC2CCCCC2)cc1	CHT inh -7.1 | CHT block conf 46% | HEK293 CHT ctr inactive
CCOC(=O)N1CCN(C(=O)c2ccc3nc(SCc4ccc(F)cc4)n(C)c3c2)CC1	CHT inh -4.9 | CHT block conf inactive | HEK293 CHT ctr inactive
Cc1sc2ncn3ncnc3c2c1C	none
Cc1ccc(-c2csc3ncnc(-n4nnc5ccccc54)c23)cc1	CHT inh -7.5 | CHT block conf 63% | HEK293 CHT ctr inactive
CCOC(=O)C1CCN(S(=O)(=O)c2ccc(-c3ccccn3)s2)CC1	none (no result: PKA-R2B activ, PKA-R1A act)
CCc1nnc(NC(=O)c2nc(S(=O)(=O)Cc3cccc(C)c3)ncc2Cl)s1	CHT inh -6.1 | CHT block conf 30% | HEK293 CHT ctr inactive
Cc1ccccc1Nc1nc(N)nc(COC(=O)C(NC(=O)c2ccco2)C(C)C)n1 (centres undefined)	CHT inh -6.2 | CHT block conf inactive | HEK293 CHT ctr inactive
COc1ccc(S(=O)(=O)N2CCCC2=O)cc1N(C)S(C)(=O)=O	none
O=[N+]([O-])c1ccc(N2CCCCC2)nc1	CHT inh -5.8 | CHT block conf 60% | HEK293 CHT ctr inactive
CCOc1ccc(NCC(=O)N/N=C/C=C/c2ccccc2)cc1	none
Cc1[nH]c2ccccc2c1C(=O)C(=O)N1CCN(c2ccccc2Cl)CC1	none
COc1ccc2c(c1)-c1c(ssc1=S)C(C)(C)N2	CHT inh -5.2 | CHT block conf 57% | HEK293 CHT ctr inactive
CN(C)c1ccc(C=c2c3ccccc3n3c2c2c([n+]3C)CCCC2)cc1	none (no result: CHT inh, CHT allo act, TMEM16A inh)
O=C(CNC(=O)c1cccs1)OCC(=O)c1ccc([N+](=O)[O-])cc1	CHT inh -5.1 | CHT block conf inactive | HEK293 CHT ctr inactive
Cc1ccc(-n2c(C)cc(C3=NNC(=NC4CC4)SC3)c2C)cc1C	CHT inh -6.3 | CHT block conf inactive | HEK293 CHT ctr inactive
COc1ccc(NC(=O)CN(C)C(=O)CN2C(=O)NC3(CCCC3)C2=O)cc1	none
CCc1cc(=O)oc2cc(C)cc(OCC(=O)NCCCn3ccnc3)c12	none
O=C(OCCN1CCN(C2=NS(=O)(=O)c3ccccc32)CC1)c1cccc(Br)c1	none
O=c1cc(CSc2ccccc2)nc(-c2ccncc2)[nH]1	CHT inh -6.47 | CHT block conf inactive | HEK293 CHT ctr inactive
O=C(NNC1=C(C(=O)C(F)(F)F)CCC1)c1ccccc1O	CHT inh -6.5, TMEM16A inh 100 | CHT block conf 31% | HEK293 CHT ctr inactive
CC(C)Sc1nc2c(c(=O)[nH]1)C(c1cccs1)C1=C(CC(C)(C)CC1=O)N2 (centres undefined)	CHT inh -5.8 | CHT block conf inactive | HEK293 CHT ctr inactive
CC(=O)c1cccc(NS(=O)(=O)c2ccc(N/C=C/C(=O)c3ccc(F)cc3)cc2)c1	none
Cc1ccc(-c2nnc(N3CCCCC3)c3ccccc23)cc1S(=O)(=O)N1CCN(C)CC1	CHT inh -7.3 | CHT block conf 42% | HEK293 CHT ctr inactive
O=C(CSc1nc2c(c(=O)n1-c1ccc(Cl)cc1)SCC2)N1CCCC1	CHT inh -6.8 | CHT block conf inactive | HEK293 CHT ctr inactive
Cc1cc(=O)[nH]c(SCC(=O)Nc2ccc(F)cc2)c1C#N	CHT inh -10 (no result: PKA-R2B activ, PKA-R1A act) | CHT block conf 62% | HEK293 CHT ctr inactive
O=C(c1cccc(Oc2ccc([N+](=O)[O-])cc2Cl)c1)N1CCCCC1	CHT inh -7.37 | CHT block conf 47.5% | HEK293 CHT ctr inactive
COc1ccc(C(=O)CSc2nc(C)cc(=O)[nH]2)cc1	CHT inh -5.6 | CHT block conf inactive | HEK293 CHT ctr inactive
Cc1ccc(OCCCN2CCOCC2)c([N+](=O)[O-])c1	CHT inh -6.1 | CHT block conf inactive | HEK293 CHT ctr inactive
Cc1ccc(C(=O)CSc2n[nH]c(-c3ccco3)n2)cc1C	CHT inh -5.1 | CHT block conf 50% | HEK293 CHT ctr inactive
S=C(Nc1ccc(Br)cc1)N1CCN(c2ccccn2)CC1	none
O=C(Cc1ccccc1F)c1ccc(O)cc1O	CHT inh -6.2 (no result: PKA-R2B activ, PKA-R1A act) | CHT block conf 45% | HEK293 CHT ctr inactive
